Data: PubChem BioAssay
Records with an inconclusive call do not appear. The source made the active and inactive calls.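 How the source made its calls: active means viability at or below 27.92% in each of two runs, the all-compound median minus 4 SD; inconclusive means no clear call, values can overlap the other calls; inactive means the rest.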

Assay: viability of PTEN-null HCT116 cells – cell-based, HCT116 clonal line, CellTiter-Glo, pilot screen (AID 824);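 further: 0% = 20 µM Hyamine control and 100% = vehicle cell control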
Settings: HCT116 PTEN-deleted viability, 60 h, at 10 µM, stronger effect = lower value

| Compound | viability |
| --- | --- |
| Nc1nc(Nc2ccccc2Br)nc(C(F)(F)F)n1 | 93.4% (inactive) |
| O=C(c1ccc(F)cc1)c1cn[nH]c1-c1ccccc1O | 94.9% (inactive) |
| CC(C)NC(=O)CCCc1ccccc1 | 91.1% (inactive) |
| COc1ccc(C2N(c3ccc(Cl)cc3)C(=O)C3CCCN32)cc1 (stereo not given) | 99.9% (inactive) |
| Cn1c(CCNC(=O)C(C)(C)C)nc2ccccc21 | 98.5% (inactive) |
| CCCCN1C(=O)C(O)(CC(=O)c2ccccc2OC)c2ccccc21 (stereo not given) | 89.5% (inactive) |
| CCC(=O)Nc1c2c(nn1-c1ccc(F)cc1)CS(=O)C2 (stereo not given) | 99.5% (inactive) |
| O=C(Cn1c(=O)oc2cc(S(=O)(=O)N3CCOCC3)ccc21)N1CCc2ccccc2C1 | 93.8% (inactive) |
| O=C(CCCN1C(=O)c2ccccc2C1=O)Nc1ccccc1C(=O)N1CCOCC1 | 103% (inactive) |
| CCCCn1c(CCC(=O)O)ccc1-c1cccs1 | 94.8% (inactive) |
| FC(F)(F)c1nnc2ccc(-n3ccnc3)nn12 | 88.4% (inactive) |
| CCOC(=O)C1Cc2ccccc2C(=O)O1 (stereo not given) | 100% (inactive) |
| Cc1ccc(N2CCN(C(=O)c3ccccc3F)CC2)c(C)c1 | 91% (inactive) |
| CN=C1SC(CC(=O)Nc2ccccc2F)C(=O)N1C (stereo not given) | 98.9% (inactive) |
| CC(=O)Nc1ccc(NC(=O)c2oc3cc(C)c(C)cc3c2C)cc1 | 96.4% (inactive) |
| CC(=O)Nc1ccc(S(=O)(=O)Nc2cccc(C(=O)NC(C)(C)C)c2)cc1 | 88.2% (inactive) |
| CCc1nnc(NC(=O)CCC(=O)O)s1 | 96.3% (inactive) |
| OC(COc1ccc(Cl)c2ccccc12)CN1CCN(c2ccccn2)CC1 (stereo not given) | 95.2% (inactive) |
| CC1(C)CC(=O)C=C(NCCCNC2CCCCC2)C1 | 93% (inactive) |
| Cc1cc(Nc2ccc(F)cc2)n2nc(C)nc2n1 | 97.2% (inactive) |

| Compound | viability |
| --- | --- |
| Cc1cc(C(=O)N2CCN(C(c3ccccc3)c3ccccc3)CC2)on1 | 76.7% (inactive) |
| COc1cccc(C2NC(CCSC)(C(=O)O)C3C(=O)N(C(C)C)C(=O)C23)c1O (stereo not given) | 97.2% (inactive) |
| CC1CC(C)CN(S(=O)(=O)c2cccc3cccnc23)C1 (stereo not given) | 94.9% (inactive) |
| COc1ccc(NS(=O)(=O)c2ccc3c(c2)oc(=O)n3C)c(OC)c1 | 91.5% (inactive) |
| Cc1ccc(-c2nc(CS(=O)(=O)CC(=O)N3CC(C)CC(C)C3)c(C)o2)cc1 (stereo not given) | 72.8% (inactive) |
| COc1ccc(-n2c(Cn3c(=O)sc4ccccc43)nnc2SCC(=O)N2CCCC2)cc1 | 102% (inactive) |
| CC(C)c1ccccc1NC(=O)CCCC(=O)O | 102% (inactive) |
| CCc1ccc(C2CC(c3ccccc3)Nc3nc(N)nn32)cc1 (stereo not given) | 100% (inactive) |
| COc1cccc(-c2csc(NC(=O)C3CC3)n2)c1 | 91.5% (inactive) |
| CCC(C)N1C(=O)CCC1C(=O)NCc1ccc2c(c1)OCO2 (stereo not given) | 97.2% (inactive) |
| C=CCSC1=C(C#N)C(c2ccc(OCC)cc2)CC(=O)N1 (stereo not given) | 88.2% (inactive) |
| COC(=O)C1C(=O)C=C(N2CCOCC2)CC1(C)C (stereo not given) | 105% (inactive) |
| CCOCCCNC(=O)C(NC(=O)C1CCC(=O)N1)c1ccc(C)cc1 (stereo not given) | 98.8% (inactive) |
| CC(C)N(CCc1ccncc1)C(=O)Nc1ccc(Cl)c(Cl)c1 | 87.8% (inactive) |
| C=CCn1c(C)nc2c(c1=O)c1nc3ccccc3nc1n2-c1ccc(C)cc1 | 82.2% (inactive) |
| COC(=O)c1ccccc1NC(=O)Cn1cc2c(n1)CCC(C)C2 (stereo not given) | 87.9% (inactive) |
| Cc1cccc(-n2c(CNC(=O)c3ccccc3)nnc2SCC(=O)Nc2nccs2)c1 | 103% (inactive) |
| CCc1nnc(NC(=O)CSc2nnc(Cc3cccn3C)n2C)s1 | 96% (inactive) |
| CC(=O)c1ccc(N2CCN(C(=O)c3cc4c(=O)n(C)c5ccccc5c4n3C)CC2)cc1 | 88.5% (inactive) |
| O=C(c1cc(-c2cccc(O)c2)on1)N1CCc2ccccc2C1 | 99.2% (inactive) |
